NS1 function inh = influenza NS1 inhibition | Potency, µM (top dose mostly 46.1 µM), for the others: at the top dose activity, positive = more growth | actives 0.4% (n = 270,000); calls by dose curve; note: potency is the fitted concentration of half-maximal effect; actives are rising curves; nearly all actives have a fitted effect of over 50% in size
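OD600 was taken as the measure of yeast growth restored by compound in an NS1-expressing S. cerevisiae strain. Cells had been washed out of glucose medium and diluted 1:100 into galactose -URA medium, pH 6.0.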
Pf growth 48h = P. falciparum growth inhibition at 48 hours (one generation). P. falciparum luciferase growth in erythrocytes, 48 h. Potency, µM (series often up to 28.7 µM), for inactives: at the top dose activity change, negative = inhibition, hits mostly inhibitors. actives 5.9% (n = 310,000); note: potency is the fitted concentration of half-maximal effect; % is set by controls: 0 for no effect and ±100 for the full control effect
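First compound was added to culture medium, then infected red cells at 0.1% parasitemia and 2% hematocrit (final). After incubation at 37 C under 5% CO2, luciferase detection reagent was dispensed and light output recorded.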
CHX counter = counter-screen hit for Shiga toxin inhibitors, cycloheximide; actives 12% (n = 300,000); max response, %; cell reporter, cycloheximide protein synthesis inhibition counterscreen; in the data active = max response mostly above about 13%, no sharp cut-off; inactive = mostly below about 14%; note: read at 38.3 µM for the half of the compounds with a filed dose; 0% is about no effect
Pf growth 96h = inhibits malaria parasite growth, 96 h; P. falciparum luciferase reporter growth, 96 h; actives 6.9% (n = 320,000); Potency, µM (top dose mostly 28.7 µM), without a hit: at the highest dose activity change, negative = inhibition, hits mostly inhibitors; note: potency is the fitted concentration of half-maximal effect; % is set by controls: 0 for no effect and ±100 for the full control effect
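Compounds incubated with erythrocytes infected by luciferase-expressing P. falciparum (2% hematocrit, 0.05% parasitemia final) for 96 hours, 37 C in 5% CO2. Growth inhibition scored as decreased luciferase luminescence.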
Giardia FBPA inh = blocks Giardia fructose-bisphosphate aldolase activity; A8B2U2; purified Giardia FBPA; Potency, µM (highest dose often 59.6 µM), for the others: top-dose activity, negative = inhibition, usual class: inhibitors; actives 0.71% (n = 290,000); AID 2451; note: potency is the fitted concentration of half-maximal effect; % is set by controls: 0 for no effect and ±100 for the full control effect; nearly all actives have a fitted effect of over 55% in size
Target sequence (A8B2U2 whole entry, looked up): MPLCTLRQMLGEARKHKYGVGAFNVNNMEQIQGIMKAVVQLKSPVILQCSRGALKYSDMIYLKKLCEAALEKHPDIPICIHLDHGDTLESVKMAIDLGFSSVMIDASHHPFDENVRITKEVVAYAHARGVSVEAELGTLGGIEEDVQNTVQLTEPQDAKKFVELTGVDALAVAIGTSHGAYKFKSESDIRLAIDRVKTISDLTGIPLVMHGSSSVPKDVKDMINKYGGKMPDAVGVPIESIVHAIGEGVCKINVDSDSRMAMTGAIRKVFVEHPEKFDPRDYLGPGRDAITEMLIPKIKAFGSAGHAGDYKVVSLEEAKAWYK
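40 nM FBPA preincubated 10 min at RT with compound (up to 57.5 uM final), then substrate plus GAPDH/TPI/NAD/arsenate coupling and diaphorase/resazurin added. Fluorescence read after 20 min at RT, 525/598 nm.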
Shiga inhibitor = blocks Shiga toxin action in Vero cells | Vero cells, Shiga toxin protein synthesis inhibition reporter | inhibition, % at 38.7 µM | actives 9.2% (n = 290,000) | AID 2315; in the data active = inhibition mostly above about 28%, no sharp cut-off; inactive = mostly below about 43%; note: 0% is about no effect
* marks the source's active call; other numbers are inactive results; [ ] = dose if it differs, or a comment. A selection: hits, their analogues and other compounds. The true share with any hit is near 21%. Unless noted, calls come from the whole dose curve; as a rule, active = well fitted curve in the direction sought with a large enough effect; inconclusive = small, poorly fitted or top-dose-only effect, or another doubt; inactive = no such curve, though single readings can be large; an effect the other way counts as inactive or inconclusive.

`Cc1cc(C)c2nc(N(CCCN(C)C)C(=O)C3=COCCO3)sc2c1` gave Pf growth 48h 11.7µM* and Pf growth 96h inconclusive.
For N#Cc1ccc(-c2csc(NNC(=O)c3ccccc3)n2)cc1 the results were NS1 function inh 11.8%, Pf growth 48h 11.7µM*, CHX counter 0.9, Pf growth 96h 3.7µM*, Giardia FBPA inh 1.7% and Shiga inhibitor -4.1.
`CC(C)C(NC(=O)CCNC(=O)c1ccc(C(C)(C)C)cc1)c1nc2ccccc2[nH]1` (stereo unspecified) gave Pf growth 48h 8.28µM* and Pf growth 96h inconclusive.
Screening O=C(Nc1cccc(F)c1)N1CCCC2(CCN(C(=O)c3ccncc3)CC2)C1 returned Giardia FBPA inh 4.5%.
COc1cc(/C=N/NC(=O)CCN2CCCCC2)ccc1O was read as NS1 function inh 7.2%, Pf growth 48h 2.8%, CHX counter -2.4, Pf growth 96h inconclusive, Giardia FBPA inh 0.0% and Shiga inhibitor 3.1.
For Cc1nnc(SCC(=O)N2c3ccccc3Sc3ccccc32)n1N the results were NS1 function inh -0.8%, Pf growth 48h -11.6%, CHX counter -1.8, Pf growth 96h 251.2%, Giardia FBPA inh 3.3% and Shiga inhibitor 0.6.
Screening CC1(OC(=O)C2CCCC2)C(=O)C=C2C=C(c3ccsc3)N(C3CCCC3)C=C2C1=O (stereo unspecified) returned NS1 function inh -3.3%, Pf growth 48h inconclusive, CHX counter -2.1, Pf growth 96h 10.4µM*, Giardia FBPA inh inconclusive and Shiga inhibitor -5.4.
`S=c1nc(-c2ccccc2)oc2c1CCCC2` gave NS1 function inh 8.7%, Pf growth 48h 187.5%, CHX counter 59.6*, Pf growth 96h 281.2% and Shiga inhibitor 94.6*.
`Cc1cc(NC(=O)c2ccc(NC(=O)C3CCCO3)cc2)ccc1Br` (stereo unspecified) gave NS1 function inh 2.0%, Pf growth 48h 27.8%, CHX counter 41.7*, Pf growth 96h 1.0%, Giardia FBPA inh 8.0% and Shiga inhibitor 73.9*.
COc1c(F)c(F)c(C(=O)Nc2ccc(-c3nc4ccccc4[nH]3)cc2)c(F)c1F was read as Pf growth 48h -3.5%, CHX counter 7.1, Pf growth 96h 77.8%, Giardia FBPA inh -4.3% and Shiga inhibitor 41.8.
Screening Cc1ccc(NC(=O)N2CCc3ccccc3C2)cc1 returned NS1 function inh -51.7%, CHX counter 48.0*, Pf growth 96h 205.9%, Giardia FBPA inh -16.9% and Shiga inhibitor 57.8*.
COc1ccccc1CNC(=O)CNC(=O)c1ccc(Br)o1 was read as NS1 function inh 7.2%, Pf growth 48h 12.4%, CHX counter -2.9, Pf growth 96h 46.1% and Shiga inhibitor -2.6.
Screening O=C(O)CCN1C(=O)C2C3c4ccccc4C(c4ccccc43)C2C1=O (stereo unspecified) returned NS1 function inh -0.6%, Pf growth 48h -6.4%, CHX counter -3.2, Pf growth 96h 23.4%, Giardia FBPA inh 10.1% and Shiga inhibitor -15.2.
`O=C(Nc1ccc(OC(F)(F)F)cc1)N1CCN(c2ccnc3cc(Cl)ccc23)CC1` gave NS1 function inh -9.2%, Pf growth 48h inconclusive, CHX counter 1.3, Pf growth 96h inconclusive, Giardia FBPA inh -0.1% and Shiga inhibitor -3.1.
Screening Cc1csc(=O)n1CC(=O)OCC(=O)NNC(=O)c1ccc(Cl)cc1 returned Pf growth 48h 33.8% and Pf growth 96h 17.1%.
Screening Cc1cc(C)cc(NC(=O)C2CCCN2S(=O)(=O)c2ccc3c(c2)n(C)c(=O)c(=O)n3C)c1 (stereo unspecified) returned NS1 function inh 14.9%, Pf growth 48h 4.8%, CHX counter -2.4, Pf growth 96h -11.8%, Giardia FBPA inh 4.0% and Shiga inhibitor -2.2.
`CN(Cc1ccccc1)C(=O)CCCn1c(=O)[nH]c2cc(Cl)ccc2c1=O` gave NS1 function inh -2.8%, CHX counter -2.0, Pf growth 96h 14.7µM*, Giardia FBPA inh -1.6% and Shiga inhibitor 16.6.
Cc1cc(/C=C2/NC(=O)N(c3ccccc3)C2=O)c(C)n1C(C)C was read as NS1 function inh inconclusive, Pf growth 48h -9.3%, CHX counter 40.0*, Pf growth 96h -44.1%, Giardia FBPA inh -10.5% and Shiga inhibitor 41.0*.
Screening Cc1cccc(C(=O)NNc2ncnc3c2cnn3C)c1 returned Pf growth 48h -2.8%, CHX counter 30.0*, Pf growth 96h -71.8%, Giardia FBPA inh -4.4% and Shiga inhibitor 35.6.
CCC(=O)[C@@]1(O)C(=O)N2C(=C3C(=O)OCCC31)N(Cc1ccccc1)C(C)=C(C(=O)OC)C2c1ccccc1 (stereo partly specified) was read as Giardia FBPA inh -3.7%[12.9 µM].
Screening O=C(NCc1ccncc1)C(=O)NCC1OCCCN1S(=O)(=O)c1ccc(F)cc1 (stereo unspecified) returned NS1 function inh 17.7%, Pf growth 48h 1.9%, CHX counter -2.4, Pf growth 96h 12.3% and Shiga inhibitor -30.1.
For O=C(O)CC1Oc2ccc(Cl)cc2NC1=O (stereo unspecified) the results were NS1 function inh -3.0%, Pf growth 48h 10.8%, CHX counter -4.0, Pf growth 96h 5.22µM*, Giardia FBPA inh 4.5% and Shiga inhibitor 3.6.
Screening O=C(NC1CCCCC1)C1CCCN1S(=O)(=O)c1ccc(F)cc1 (stereo unspecified) returned NS1 function inh 4.6%, Pf growth 48h -5.7%, CHX counter -1.1, Pf growth 96h 29.8%, Giardia FBPA inh 5.5% and Shiga inhibitor 4.8.
Screening CCN(c1ccccc1)S(=O)(=O)c1ccc(Cl)c(NC(=O)COC(=O)C2CC2C)c1 (stereo unspecified) returned Pf growth 48h -13.2%, CHX counter -2.8, Pf growth 96h -1.7%, Giardia FBPA inh -4.7% and Shiga inhibitor -6.8.
For O=c1c2ccccc2nnn1CSc1nnc2ccccn12 the results were NS1 function inh -2.9%, Pf growth 48h 161.5%, CHX counter 33.9*, Giardia FBPA inh -2.2% and Shiga inhibitor 99.0*.
O=[N+]([O-])c1ccc(Cl)cc1CN1CCCCCC1 was read as NS1 function inh -0.9%, Pf growth 48h 20.7%, CHX counter -6.7, Pf growth 96h inconclusive, Giardia FBPA inh -29.1% and Shiga inhibitor -7.8.
Screening C=CCNC(=O)/C(C#N)=C/c1ccc(SC)cc1 returned Pf growth 48h 10.1%, CHX counter 51.9*, Pf growth 96h 29.9%, Giardia FBPA inh 2.0% and Shiga inhibitor 81.2*.
